Assay results taken from PubChem BioAssay (NCATS).
Results filed as inconclusive are left out. Active and inactive are the calls of the source. The call rests on the fitted dose curve; in most records, active means well fitted curve in the direction sought with a large enough effect; inconclusive means small, poorly fitted or top-dose-only effect, or another doubt; inactive means no such curve, though single readings can be large; an effect the other way counts as inactive or inconclusive.

Experiments:
[1] = target: Aldehyde dehydrogenase, mitochondrial (Homo sapiens) (UniProt P05091); assay: qHTS for Inhibitors of the Aldehyde Dehydrogenase Family (ALDH2) Primary screen (AID 2061308); further: nearly all actives have a fitted effect of over 55% in size
[2] = target: Retinaldehyde dehydrogenase 3 (Homo sapiens) (UniProt P47895); assay: qHTS for Inhibitors of the Aldehyde Dehydrogenase Family (ALDH1A3) Primary screen (AID 2061315)
[3] = BET inhibitor-based combinations targeting novel dependencies in MECOM-rearranged (r) AML: HNT-34 cell line (AID 2202234); further: potency means the concentration at half of the fitted maximal effect; nearly all actives have a fitted effect of over 35% in size
Outline: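 Seeding density was 500 cells/well, and drug exposure lasted 48 hr under standard culture conditions. Read-out used CellTiter-Glo reagent with a 15 min room-temperature incubation before luminescence measurement; AUC and Z-AUC summarize the normalized responses.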

[4] = target: Retinaldehyde dehydrogenase 3 (Homo sapiens) (UniProt P47895); assay: qHTS for Inhibitors of the Aldehyde Dehydrogenase Family (ALDH1A3) Confirmatory screens (AID 2061311); further: potency means the concentration at half of the fitted maximal effect; nearly all actives have a fitted effect of over 60% in size
[5] = target: Retinaldehyde dehydrogenase 3 (Homo sapiens) (UniProt P47895); assay: qHTS for Inhibitors of the Aldehyde Dehydrogenase Family (ALDH1A3) Validation screen (AID 2061312); further: potency means the concentration at half of the fitted maximal effect; nearly all actives have a fitted effect of over 45% in size
[6] = target: Retinal dehydrogenase 2 (Homo sapiens) (UniProt O94788); assay: qHTS for Inhibitors of the Aldehyde Dehydrogenase Family (ALDH1A2) Confirmation screens (AID 2061314); further: potency means the concentration at half of the fitted maximal effect; nearly all actives have a fitted effect of over 65% in size

Q: For `CC(C)[C@](O)(c1ccc2cc(OC(F)F)c(OC(F)F)cc2c1)c1cn[nH]n1`, which Potency [1] is on record?
A: inactive

Q: What about the Potency [2] of the same molecule?
A: inactive

Q: What about the Potency [3] of the same molecule?
A: 18.6 µM (active)

Q: With `Nc1nc(OCc2cc(Br)cs2)c2[nH]cnc2n1` as the molecule, how does the Potency [1] read?
A: inactive

Q: For `C/C=C/C=C/C(CC(=O)O)Nc1ccc(C=O)cc1` (stereo not drawn), which Potency [4] is on record?
A: 12.7 µM (active)

Q: What does the source list for `C=CC(=O)N1CC(N2CCN(C(=O)CNc3cc(C4CC4)c(Cl)cc3O)CC2)C1`?
A: Potency [4]: 4 µM (active); Potency [5]: 10 µM (active)

Q: With `O=C(O)c1ccc(-n2cccc2/C=C2\SC(=O)N(Cc3ccc(Cl)cc3)C2=O)cc1` as the molecule, how does the Potency [6] read?
A: 17.8 µM (active)
